Screens (PubChem)
Sm TGR inh – blocks Schistosoma mansoni thioredoxin glutathione reductase | Potency, µM (doses to about 114 µM), without a hit: at the top dose activity change, negative = inhibition, most hits filed as inhibitors | Q962Y6 | actives 3% (n = 360,000) | AID 485364 | purified TGR, DTNB reduction, TNB absorbance 405 nm; also: % is scaled to controls: 0 for no effect and ±100 for the full control effect; nearly all actives have a fitted effect of over 60% in size
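First, TGR (20 nM dispensed) and NADPH were mixed with compound. Second, a 15 min room-temperature incubation followed. Third, further NADPH and then DTNB were added to start the reaction. Finally, TNB absorbance was monitored kinetically.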
Pf growth 48h – inhibits P. falciparum growth in the first generation, 48 h | AID 504832 | Potency, µM (highest dose often 28.7 µM), without a hit: at the highest dose activity change, negative = inhibition, most hits filed as inhibitors | P. falciparum luciferase growth in erythrocytes, 48 h | actives 5.9% (n = 310,000); also: % is scaled to controls: 0 for no effect and ±100 for the full control effect
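In quantitative HTS format, infected erythrocytes bearing luciferase-reporter parasites were treated for a single generation at 37 C. Luminescence after adding detection reagent served as the growth measure.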
NS1 inh – blocks influenza NS1 protein function | Potency, µM (highest dose often 46.1 µM), without a hit: top-dose activity, positive = more growth | actives 0.4% (n = 270,000) | AID 2326; calls by dose curve; also: actives are rising curves; nearly all actives have a fitted effect of over 50% in size
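Recovery from NS1-induced slow growth read by OD600 in budding yeast switched to galactose assay medium (pH 6.0, -URA) at 1:100 dilution. Compound 23 nl per well; the matching strain lacking NS1 serves as control.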
Pf growth 96h – P. falciparum growth inhibition at 96 hours | P. falciparum luciferase reporter growth, 96 h | Potency, µM (titrated, usually from 28.7 µM), inactives show at the top dose activity change, negative = inhibition, usual class: inhibitors | actives 6.9% (n = 320,000); also: % is scaled to controls: 0 for no effect and ±100 for the full control effect
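Infected RBCs, 2% Hct / 0.05% parasitemia final; luciferase-reporter P. falciparum; cpd 96 h, 37 C, 5% CO2; luciferase detection reagent; luminescence.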
AMA1-RON2 inh – AMA1-RON2 (P. falciparum) interaction inhibition. AlphaScreen AMA1-biotinylated RON2 peptide binding. Potency, µM (doses to about 58.2 µM), without a hit: top-dose activity change, negative = inhibition, usual class: inhibitors. actives 0.2% (n = 360,000). AID 720542;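 also: 0% = vehicle wells and -100% = peptide control; nearly all actives have a fitted effect of over 45% in size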
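AMA1 (3D7) with his tag at 25 nM final met compounds first, then biotinylated RON2 peptide at 25 nM; detection used donor plus acceptor beads, 10 µg/mL apiece, read by AlphaScreen after 30 min at room temperature.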
Active calls of the source: *; u = inconclusive; x = not tested or not shown; [ ] = dose if it differs, or a comment. Hits are enriched below; roughly 11% of the tested compounds scored in any of these assays. Unless noted, calls follow the shape of the dose curve; as a rule, active = well fitted curve in the direction sought with a large enough effect; inconclusive = small, poorly fitted or top-dose-only effect, or another doubt; inactive = no such curve, though single readings can be large; an effect the other way counts as inactive or inconclusive. Potency is read from the fitted curve at half-maximal effect.

SMILES	Sm TGR inh	Pf growth 48h	NS1 inh	Pf growth 96h	AMA1-RON2 inh
NC(=O)CS(=O)C(c1ccccc1)c1ccccc1 (centres undefined)	u	-8%	x	6µM*	x
COc1ccc(C2CC(c3ccccc3)=NN2c2ccc(Cl)c(C(=O)O)c2)cc1 (centres undefined)	6%	-1%	10%	u	-17%
CCCCNC(=O)c1onc(CSc2nc3ccccc3[nH]2)c1C(=O)NCCCC	6%	1.5µM*	19%	3.3µM*	-5%
COc1ccc(S(=O)(=O)N2CCN(Cc3ccc4c(c3)OCO4)CC2)cc1C	3%	x	x	x	x
COc1ccc(N(CC(=O)NCCSc2ccc(C)cc2)S(=O)(=O)c2ccccc2)c(OC)c1	6%	u	9%	u	0%
Cc1cc(C(=O)COC(=O)c2ccc(O)cc2)c(C)n1CC1COc2ccccc2O1 (centres undefined)	3%	u	17%	13µM*	-9%
O=C(Nc1ccc2nccnc2c1)Nc1ccccc1Cl	6%	8.3µM*	6%	u	-12%
Cn1cnnc1SCC(=O)NCCc1ccc(Cl)cc1Cl	-6%	417%	x	u	2%
COc1ccccc1C(=O)Cc1ccccc1	x	x	x	x	-5%
CCCc1n(CC(O)COC2CCCCC2)c2ccccc2[n+]1C (centres undefined)	0%[57.1 µM]	4.1µM*	-3%	-2%	-12%
COc1ccccc1NC(=O)C1=C(C)NC(SCC(=O)c2ccc(C)cc2)=C(C#N)C1c1ccco1 (centres undefined)	u	x	10%	3%[5.75 µM]	x
Cc1ccc(C(=O)N2CCN(c3ccccc3)CC2)cc1NC(=O)c1nsc2ccccc12	7%	x	x	x	x
CCCn1c(N)c(C(=O)NS(=O)(=O)c2ccc(C)cc2)c(=O)n(C)c1=O	-5%	-16%	x	-15%	-11%
c1ccc(CSc2nnc(-c3ccccc3)c(-c3ccccc3)n2)cc1	x	x	x	x	6%
CCCc1nnc(SCC(=O)NC2CC2)n1CC	2%	8%	-4%	20%	6%
CCN(CC)CC(=O)Nc1ccc2c(c1)N(C(=O)CN(CC)CC)c1ccccc1CC2	-5%	10µM*	3%	x	15%
CCCCN(C(=O)CCSc1ccc(F)cc1)c1c(N)n(Cc2ccccc2)c(=O)[nH]c1=O	-6%	12µM*	x	12µM*	-3%
Cn1ccnc1SCCNC(=O)CCc1nnc(CCCCc2ccccc2)o1	0%	-23%	-5%	u	4%
CCN(CC(=O)NCc1cccs1)C(=O)/C=C/c1cc(Br)ccc1OC(F)F	-2%	u	x	10µM*	20%
CCc1cc(C(c2ccc(F)cc2)N2CCOCC2)c(NC(=O)c2ccccc2)s1 (centres undefined)	4µM*	u	-19%	72%	-1%
C[C@@]12C(=O)N(Cc3ccccc3)CC(=O)N1[C@H](/C=C/c1ccccc1)[C@@H]1C(=O)N(c3ccccc3)C(=O)[C@@H]12	-1%	-3%	-3%	41%	-1%
CC1C/C(=C\c2cccnc2)C(=O)/C(=C/c2cccnc2)C1 (centres undefined)	u	3.7µM*	-50%	44%	-3%
CC(C)(C)c1ccc(-c2nnc(-c3ccccc3NC(=O)c3ccc(F)cc3F)o2)cc1	-2%	x	x	x	x
COc1ccccc1S(=O)(=O)Cc1ccc(C(=O)NC2CCCCC2)o1	40µM*	u	1%	22%	31%
Cc1c(C)c2c(OCC(=O)NCC(O)c3ccccc3)cc3c(c2oc1=O)CCC(C)(C)O3 (centres undefined)	-18%	u	8%	4.7µM*	-5%
SMILES	Sm TGR inh	Pf growth 48h	NS1 inh	Pf growth 96h	AMA1-RON2 inh
Cc1noc(C)c1NC(=O)Nc1ccc2c(c1)C(=O)N([C@H](C)CO)C[C@H](C)[C@@H](CN(C)S(=O)(=O)c1c(C)noc1C)O2	x	x	x	x	18%
O=c1c2[nH]c3ccc(F)cc3c2nc2n1CCCS2	2%	54%	x	-1%	2%
COc1cccc(C2(O)CCN(CC(=O)NCC3CC3)CC2)c1	3%	-6%	x	47%	-11%
CCC(C(=O)Oc1c(C(C)C)cccc1C(C)C)c1ccccc1 (centres undefined)	5%	-14%	x	u	-3%
Cc1ccc(C(=O)N2CCC(N3CCN(Cc4ccc(F)cc4)C(=O)C3=O)CC2)cc1	-6%	x	x	x	x
CN(C)S(=O)(=O)c1cccc(NC(=O)c2cc(-c3cccs3)nn2-c2ccccc2)c1	5%	u	u	15µM*	-13%
Cc1nc(-c2cccc(NC(=O)Nc3ccc([N+](=O)[O-])cc3)c2)no1	8%	x	x	x	x
CS(=O)(=O)c1ccc(C(=O)Nc2ccc(-c3nc4ccccc4[nH]3)cc2)cc1	-8%	1.9µM*	25%	-26%	0%
COc1ccc(C2C(C(C)=O)=C(O)C(=O)N2CCO)c(OC)c1 (centres undefined)	-1%	5%	-2%	12µM*	-9%
Cc1ccc(C(=O)Nc2ccc(N3CCN(C)CC3)nc2)cc1	-11%	413%	x	u	-15%
CSc1ccc(S(=O)(=O)N2c3ccccc3CC2C)cc1 (centres undefined)	-1%	-27%	-2%	53%	13%
CN(c1ccccc1)S(=O)(=O)c1cccc(C(=O)OCC(=O)NCc2ccco2)c1	56µM*	-15%	x	u	10%
NC(=Nc1ccccc1)Nc1ccccc1	-1%	-1%	2%	u	-7%
COC(=O)c1cc(C(=O)OC)cc(N2C(=O)CC(Sc3nc(C)cc(C)n3)C2=O)c1 (centres undefined)	u	-9%	-7%	x	-4%
COc1ccc(C(=O)NN2C(=O)C3C4C=CC(O4)C3C2=O)cc1 (centres undefined)	18µM*	0%	13%	38%	3%
Cn1nc(C(=O)N2CCCC2)c2ccccc2c1=O	4%	12%	-1%	-17%	3%
Cc1cccc(-c2cc(C(=O)Nc3ccc4c(c3)OCCO4)c3ccccc3n2)c1	9%	u	13%	12µM*	-3%
COc1ccc(OC)c(CNC(=O)c2cc3c(=O)oc4ccc(C)cc4c3s2)c1	1%	x	x	x	x
Cc1cccc(OCCCn2c(CCNC(=O)C3CCCCC3)nc3ccccc32)c1	1%	x	x	x	x
CCCCCCCCCCCCCCCC[N+](C)(C)CCN(Cc1ccc(OC)cc1)c1ncccn1	-22%	3.7µM*	x	1.9µM*	-1%
CC(Sc1nnc(C2CC2)n1C1CC1)C(=O)Nc1cccc(S(=O)(=O)N(C)C)c1 (centres undefined)	-4%	u	x	u	-8%
CC(C)Cc1ccc(CN2CCCC(NC(=O)c3cccc(-n4cnnc4)c3)C2)cc1 (centres undefined)	5%	13µM*	30%	-22%	-19%
CC(C)Cc1ccc(CN2CCCC(NC(=O)c3ccoc3)C2)cc1 (centres undefined)	6%	10µM*	3%	64%	-19%
O=S(=O)(c1ccccc1)N1CCN(c2ncccn2)CC1	0%	4%	0%	x	20%
CN(C(=O)c1ccc2c(c1)C(=O)N(CCC1=CCCCC1)C2=O)C1CCCCC1	-6%	x	6%	10µM*	-2%
O=C(Cc1ccc(F)cc1)NCc1ccc2c(c1)CCN2C(=O)c1ccc(F)cc1	4%	x	x	x	x
CN1CCN(CC/C=C2/c3ccccc3Sc3ccc(S(=O)(=O)N(C)C)cc32)CC1	-21%	x	-3%	x	-22%
CCCNC(=O)c1noc2c1CCc1cc(OC)ccc1-2	-14%	432%	x	-25%	3%
